Structures are written as SMILES. Records with an inconclusive call do not appear. The source made the active and inactive calls. Rule for the calls: active = hit-call score of the fitted dose curve at least 0.9, where 1 is the maximum; inconclusive = response in the unintended direction; inactive = score below 0.9.

The target in this assay is human Chymotrypsin Serine Peptidase, ELANE (gene 1991) (UniProt P08246). The assay is described as follows: ERF_FR_ENZ_hELANE: Eurofins (ERF) Enzymatic Neutrophil Elastase LeadHunter Assay for human Chymotrypsin Serine Peptidase. The method, then: ERF_FR_ENZ_hELANE is a biochemical, single-readout assay that uses extracted gene-proteins in a cell-free assay. Measurements were taken 0.5 hour after chemical dosing in a 96-well plate. See Neutrophil Elastase Human Chymotrypsin Serine Peptidase Enzymatic Assay, Cerep.ERF_FR_ENZ_hELANE is an assay component calculated from the ERF_FR_ENZ_hELANE assay. It is designed to measure enzyme activity using a type of enzyme reporter as detected by absorbance with spectrophotometry technology.Data from the assay component ERF_FR_ENZ_hELANE was analyzed at the assay endpoint, ERF_FR_ENZ_hELANE, in the positive analysis fitting direction relative to DMSO as the negative control and baseline of activity. Using a type of enzyme reporter, loss-of-signal activity can be used to understand changes in enzymatic activity as they relate to gene ELANE. To generalize the intended target to other relatable targets, this assay endpoint is annotated to the protease intended target family, where the subfamily is serine peptidase.
Chain of human Chymotrypsin Serine Peptidase, ELANE (gene 1991) (P08246 whole entry, looked up): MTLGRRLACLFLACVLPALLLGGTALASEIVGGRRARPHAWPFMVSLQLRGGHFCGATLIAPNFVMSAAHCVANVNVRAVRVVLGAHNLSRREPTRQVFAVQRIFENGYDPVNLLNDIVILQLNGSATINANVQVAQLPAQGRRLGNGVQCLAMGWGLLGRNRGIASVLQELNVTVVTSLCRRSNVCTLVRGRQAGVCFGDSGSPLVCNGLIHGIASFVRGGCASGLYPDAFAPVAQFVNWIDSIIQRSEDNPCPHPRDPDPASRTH
Human cells are incubated for 30 minutes at 37 C with MeOSAAPV-pNa (0.4 mM) as sunstrate and 3',4'dichloroisocoumarin as control inhibitor. Test Sample Requirements: Minimum for 1) Screen: 60 ul of 10 mM stock -OR- 1 mg (pre-weighed) for 10 uM final testing. 2) Dose Response: 90 ul of 10 mM stock -OR- 1 mg (pre-weighed) for a top concentration at 10 uM.
One may read the AC50 as the concentration giving half of the maximal activity seen. As to `O=C(/C=C/c1ccc(O)cc1)CC(=O)/C=C/c1ccc(O)cc1`, the AC50 is 8.6 µM (active).

In the case of `COc1cc(CCC(=O)CC(=O)CCc2ccc(O)c(OC)c2)ccc1O`, the result was inactive.

Take `COc1cc(/C=C/C(=O)CC(=O)/C=C/c2ccc(O)c(OC)c2)ccc1O`: the call was inactive.
